Screening results deposited in PubChem BioAssay by Johns Hopkins Ion Channel Center.
Most compounds without a hit are left out; they make up all but 1.6% or so of the library.
KCNQ2 block: rat KCNQ2 potassium channel inhibitors, primary screen, cell-based, CHO-K1, FluxOR thallium flux, B-score; 20 min; active compounds read low; 1.1% of 310,000 active; B-score at 10 µM; AID 2156, 2009;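 active = fluorescence ratio B-score at most minus 3 library SDs, with starting brightness B-score within 2 library SDs, cut at about -5.5 in these data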
KCNQ2 pot: potentiators of rat KCNQ2 potassium channel; Potassium voltage-gated channel subfamily KQT member 2 (Rattus norvegicus), O88943; B-score at 10 µM; AID 2239, 2010; 0.54% of 310,000 active; CHO-K1 KCNQ2, FluxOR thallium flux fluorescence; active compounds read high;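 active = fluorescence ratio B-score at least 3 SD of library B-scores, with initial fluorescence B-score within 3 of them, cut at about 5.3 in these data; same plate scores as AID 2156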;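 also: B-score of peak minus minimum over baseline fluorescence ratio after K+ and Tl+ stimulus; positive B-score means potentiation of KCNQ2 with more thallium influx and brighter signal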
Kir21 conf inh: mouse Kir2.1 channel blockers, retest, confirmation, cell-based, FluxOR thallium flux, duplicate | Tl flux remaining, % of negative control (active compounds read low), % at 10 µM | shares compounds with KCNQ2 pot | AID 2032, 2009 | Kir2.1-expressing cells, FluxOR thallium flux fluorescence; active compounds read low | 41% of 2,300 active;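 active = Primary-screen hit whose thallium flux fell at least 3 control SD below untreated wells in both duplicates, with normal baseline fluorescence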;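 also: 0% = blank wells without stimulus and 100% = stimulated no-compound controls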
Target sequence (P35561 whole entry, looked up): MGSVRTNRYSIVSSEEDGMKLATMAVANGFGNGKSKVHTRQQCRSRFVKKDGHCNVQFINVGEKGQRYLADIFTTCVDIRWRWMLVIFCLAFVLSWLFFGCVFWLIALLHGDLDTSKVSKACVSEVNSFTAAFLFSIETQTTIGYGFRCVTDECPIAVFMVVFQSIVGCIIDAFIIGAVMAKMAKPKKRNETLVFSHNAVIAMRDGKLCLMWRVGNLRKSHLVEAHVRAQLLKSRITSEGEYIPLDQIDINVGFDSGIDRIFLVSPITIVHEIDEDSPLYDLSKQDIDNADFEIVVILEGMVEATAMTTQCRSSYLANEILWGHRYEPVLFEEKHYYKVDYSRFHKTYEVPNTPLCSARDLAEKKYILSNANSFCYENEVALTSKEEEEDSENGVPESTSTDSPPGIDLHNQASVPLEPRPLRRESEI
HEK293 ctr: parental HEK293 activity in Kir2.1 inhibitor counter-screen. shares compounds with KCNQ2 pot. parental HEK293 cells, FluxOR thallium flux fluorescence; 0% = unstimulated blank wells. FluxOR signal as % of negative control (100 = no effect), % at 10 µM. 19% of 2,300 active. AID 2105;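 active = dye signal at least 3 control SD above or below untreated wells in both duplicates, raw fluorescence within 3, either direction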;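 also: percent is based on the flux ratio of peak minus minimum fluorescence over baseline F0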
CHO-K1 Tl ctr: nonspecific thallium flux increase in parental CHO-K1, confirmation, counter-screen for KCNQ2 potentiator project, cell-based, FluxOR thallium flux, duplicate. shares compounds with KCNQ2 pot. parental CHO-K1 cells, FluxOR thallium flux fluorescence; zero = vehicle mean+3SD, 100% = vehicle-minus-blank window. activity increase over 3SD of controls, % at 10 µM. 43% of 1,200 active. AID 2282, 2010;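 active = signal rise of at least 3 SD above the untreated control mean, in both duplicate wells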;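 also: counter screen of KCNQ2 potentiator hits so any rise reflects channel-independent effects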
KCNQ1 sel pot: human KCNQ1 channel potentiation off-target, confirmation, selectivity assay for KCNQ2 potentiator project, cell-based, CHO, FluxOR thallium flux | shares compounds with KCNQ2 pot | CHO KCNQ1 stable, FluxOR thallium flux fluorescence; beyond 3SD, as % of vehicle-control signal | activation over 3SD threshold, % at 10 µM | 28% of 1,200 active | AID 2283, 2010;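 active = fluorescence ratio rise of at least 3 SD of vehicle wells above their mean, in both replicate wells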;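 also: 0% = vehicle mean plus 3 SD and 100% = vehicle minus unstimulated blank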
KCNQ2 pot confirm: rat KCNQ2 channel potentiators, confirmation, cell-based, CHO, FluxOR thallium flux, duplicate. shares compounds with KCNQ2 pot. CHO-KCNQ2 cells, FluxOR thallium flux fluorescence. potentiation, less the hit threshold, % at 10 µM. 68% of 1,200 active. AID 2287, 2010;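 active = fluorescence ratio rising 3 SD or more over the vehicle control mean in both replicates, plus primary screen hit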;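 also: peak minus minimum thallium fluorescence divided by baseline after K/Tl stimulus; 0% = vehicle mean plus 3 SD and 100% = vehicle minus unstimulated blank difference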
Kir21 spec: mouse Kir2.1 channel activation off-target, confirmation, selectivity assay for KCNQ2 potentiator project, cell-based, HEK293, FluxOR thallium flux; shares compounds with KCNQ2 pot; HEK293 Kir2.1, FluxOR thallium flux fluorescence; activity over 3SD threshold, % at 10 µM; 2% of 1,200 active;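 active = fluorescence ratio rise of at least 3 SD above the vehicle-control mean, seen in both replicates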;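 also: 0% = vehicle mean plus 3 SD and 100% = vehicle minus no-stimulus blank window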
KCNQ2 W236L pot: potentiators of retigabine-insensitive KCNQ2 W236L, mechanism study for KCNQ2 potentiator project, cell-based, rat KCNQ2 W236L, CHO, automated patch clamp; shares compounds with KCNQ2 pot; 10% of 940 active; automated patch clamp current; current increase over 3SD of negative controls (%), active compounds read high, % at 25 µM;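 active = current increase at least 3 SD of the untreated controls above them in both duplicate recordings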
Numbers without * were called inactive.

Screening O=C(c1cc(COc2ccc(F)c(F)c2)on1)N1CCN(C/C=C/c2ccccc2)CC1 returned KCNQ2 block inactive.
`NC(=O)c1cc2cc(Cl)ccc2oc1=Nc1cccc(C(F)(F)F)c1` gave KCNQ2 block inactive and KCNQ2 pot 0.11.
`CCC(C)NCCOCCOc1ccccc1-c1ccccc1` (stereo not given) gave KCNQ2 block inactive, Kir21 conf inh 44%* and HEK293 ctr inactive.
For CC(=O)N1CCN(C(=O)c2ccc(S(=O)(=O)Nc3cccc(C(F)(F)F)c3)cc2)CC1 the results were KCNQ2 block inactive, KCNQ2 pot 0.66, Kir21 conf inh inactive and HEK293 ctr inactive.
O=C(CSc1ccsc1[N+](=O)[O-])Nc1cc(F)ccc1F was read as KCNQ2 block inactive.
O=C(NC1CCN(Cc2ccccc2)CC1)c1ccc(Cl)cc1Cl was read as KCNQ2 block inactive, Kir21 conf inh 76%* and HEK293 ctr inactive.
`CCOC(=O)N1CCN(S(=O)(=O)c2c[nH]c(C(=O)OC)c2)CC1` gave KCNQ2 block inactive.
Cc1noc(C)c1S(=O)(=O)N1CCCC(C(=O)c2cccc(OC(C)C)c2)C1 (stereo not given) was read as KCNQ2 block inactive and KCNQ2 pot 0.43.
For C=C1CCN([C@@H](CC(C)C)C(=O)Nc2nc3ccc(Cl)cc3s2)S(=O)(=O)c2ccccc21 the results were KCNQ2 block inactive.
For CC(C)c1nnc(NC(=O)c2nc(S(=O)(=O)Cc3ccc(F)cc3)ncc2Cl)s1 the results were KCNQ2 block inactive, KCNQ2 pot 11*, Kir21 conf inh inactive, HEK293 ctr inactive, CHO-K1 Tl ctr -3, KCNQ1 sel pot -14, KCNQ2 pot confirm 58*, Kir21 spec -48 and KCNQ2 W236L pot 28%*.
`CC(/C=C1\SC(=S)N(NC(=O)c2ccccc2C)C1=O)=C\c1ccccc1` gave KCNQ2 block inactive.
For CCN(CC(=O)NC1CCCC1)S(=O)(=O)c1ccc(F)cc1 the results were KCNQ2 block inactive and KCNQ2 pot 0.44.
Screening Cn1c(SCC(=O)NCC2CCCO2)nc2c(c1=O)SCC2 (stereo not given) returned KCNQ2 block inactive.
CC(=O)Nc1cccc(OCC(=O)NC(C)c2ccc3ccccc3c2)c1 (stereo not given) was read as KCNQ2 block inactive, KCNQ2 pot 2.5, Kir21 conf inh 56%* and HEK293 ctr inactive.
For Cc1ccc(-c2ccc(/C=N/NC(=O)Cc3nnc(N)s3)o2)cc1Cl the results were KCNQ2 block inactive.
